Measurements published in PubChem BioAssay AID1529 (NMMLSC, 2009).
The campaign covered roughly 290,000 compounds. About 4,200 (1.4%) were called active. What follows is part of a selection rich in actives, with near analogues and random picks from the rest. Values without a mark were called inactive.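 How the source made its calls: active means binding response more than 3 SD above or below the average of its plate-row segment, actives on both sides; inconclusive means wells at one plate position flagged as instrument error; inactive means the rest.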

Target: Mitogen-activated protein kinase kinase kinase 3 (Homo sapiens) (UniProt Q99759)
Assay: modulators of MEKK3-MEK5 PB1 binding, primary screen, biochemical, wildtype MEKK3, multiplex bead flow cytometry, Alexa488-MEK5 (AID 1529);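 further: Alexa488 bead fluorescence after subtracting the streptavidin-only scavenger bead signal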
Settings: bead-based flow cytometry, Alexa488-MEK5 binding to MEKK3; at 10 µM; actives lie on both sides; 0 = blocked by unlabeled MEK5, 100 = vehicle

Sequence of Mitogen-activated protein kinase kinase kinase 3 (Homo sapiens) (Q99759 whole entry, looked up): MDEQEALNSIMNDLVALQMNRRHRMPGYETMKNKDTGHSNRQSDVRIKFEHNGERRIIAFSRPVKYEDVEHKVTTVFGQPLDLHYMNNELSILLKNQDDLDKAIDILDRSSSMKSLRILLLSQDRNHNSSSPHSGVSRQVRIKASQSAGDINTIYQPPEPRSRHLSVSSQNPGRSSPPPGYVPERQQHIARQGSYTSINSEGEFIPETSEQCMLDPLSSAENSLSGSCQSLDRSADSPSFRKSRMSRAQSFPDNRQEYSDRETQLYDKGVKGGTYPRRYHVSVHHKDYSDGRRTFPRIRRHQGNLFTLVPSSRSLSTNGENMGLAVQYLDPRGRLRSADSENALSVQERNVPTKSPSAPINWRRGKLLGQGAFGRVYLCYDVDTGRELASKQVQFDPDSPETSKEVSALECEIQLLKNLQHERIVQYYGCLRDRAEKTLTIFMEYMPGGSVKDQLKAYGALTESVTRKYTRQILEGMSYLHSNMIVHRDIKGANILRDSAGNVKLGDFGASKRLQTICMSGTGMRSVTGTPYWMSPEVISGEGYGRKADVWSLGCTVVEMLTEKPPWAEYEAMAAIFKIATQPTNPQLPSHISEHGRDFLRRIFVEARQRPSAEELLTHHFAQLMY

Point of comparison: `Cc1c(S(=O)(=O)NC(C)c2ccccc2)c(=O)n(C)c(=O)n1C` (stereo not given), binding response (% of control) 101%. Against it:
- O=C(NCc1ccccn1)C1CCN(S(=O)(=O)c2ccc(Br)cc2)CC1 — higher, 103%
- COc1ccc(CNc2ncnc3ccccc23)cc1 — lower, 100%
- O=C(NCc1ccccc1Cl)c1csc2c1CCCCC2 — lower, 96%
- O=[N+]([O-])c1ccccc1NCc1ccccc1Cl — lower, 66%
- CCC(C)[C@H](NC(=O)N1c2ccccc2NC(=O)[C@@H]1C(C)C)C(=O)N[C@@H](Cc1ccccc1)C(=O)O (stereo not given in full) — the same, 101%
- COc1ccc(NC(=O)CCCC2CCCCC2)c(OC)c1 — lower, 97%
- CCCc1ccc(OCCNC(=O)c2ccco2)cc1 — the same, 101%
- CC(=O)NCCNC(=O)c1cc(-c2cccc3ccccc23)nc2ccccc12 — higher, 102%
- CCOC(=O)C1CCN(C(=O)c2ccccc2N(C)S(=O)(=O)c2ccccc2)CC1 — higher, 105%
- O=c1cc(N2CCN(Cc3ccccc3)CC2)c(-c2ccccc2)n[nH]1 — the same, 101%
- c1ccc(-c2cc(N3CCCCC3)c3ccccc3n2)cc1 — lower, 100%
- COc1ccc(-c2noc(CNC(=O)C(C)Oc3ccccc3)n2)cc1 (stereo not given) — lower, 99%
- CC(=O)Nc1ccc(NC(=O)COc2ccc(-c3ccccc3)cc2)cc1 — lower, 99%
- COc1ccc(CCNS(=O)(=O)c2cccc([N+](=O)[O-])c2)cc1 — higher, 111%
- O=C(Nc1ccccc1N1CCN(C(=O)c2ccccc2)CC1)c1ccco1 — lower, 100%
- COc1ccc(CNC(=O)c2nnn(CC(=O)Nc3cc(C)cc(C)c3)c2N)cc1 — lower, 100%
- CCc1ccc(NC(=O)Cn2nnc(C(=O)NCc3ccc(OC)cc3)c2N)cc1 — the same, 101%
- CCOC(=O)c1ccccc1NC(=O)c1c(N)n(C)c(=O)[nH]c1=O — higher, 103%
- COc1ccc(CNC(=O)CN(Cc2ccccc2Cl)C(=O)c2csnn2)cc1 — higher, 104%
- COc1cccc(N2CCN(c3ccc4nnc(CCC(=O)N5CCN(C)CC5)n4n3)CC2)c1 — lower, 100%
- O=C(CSc1n[nH]c(=O)n1-c1ccccc1)Nc1ccccc1C(F)(F)F — higher, 102%
- COC(=O)c1ccc(S(=O)(=O)NCc2ccccc2)n1C — lower, 78%
- COC(=O)C1(C)NC(c2ccccc2OC)C2C(=O)N(c3ccccc3)C(=O)C21 (stereo not given) — higher, 104%
- COC(=O)c1cc(C(=O)OC)cc(N2C(=O)CC(N3CCN(c4ccccc4)CC3)C2=O)c1 (stereo not given) — higher, 103%
- CC(=O)Nc1ccc(S(=O)(=O)N(C)c2nc3ccccc3nc2Cl)cc1 — higher, 103%
- CCc1ccc(-c2cc(C)no2)cc1S(=O)(=O)NCCc1ccc(S(N)(=O)=O)cc1 — higher, 104%
- CCc1ccnc(NC(=O)Nc2ccc(OCc3ccccc3)cc2)c1 — higher, 104%
- Cc1cccc(NC(=O)Nc2ccc(OCc3ccccc3)cc2)n1 — lower, 99%
- COc1cc(CNCc2ccc3c(c2)OCO3)c([N+](=O)[O-])cc1OC — lower, 95%
- COc1cccc(CNS(=O)(=O)c2ccc3c(c2)N(C(C)=O)CCS3)c1 — lower, 93%
- COc1cccc(CC2(CO)CCCN(Cc3ccc(OC(F)F)cc3)C2)c1 (stereo not given) — higher, 109%
- COc1ccccc1N1CCN(C(=O)c2ccc(S(=O)(=O)N3CCCCC3)cc2)CC1 — higher, 102%
- COc1cc2c(cc1OC)CN(C(=O)c1cc(S(=O)(=O)N3CCCCC3)ccc1Cl)CC2 — the same, 101%
- C/C(=N\NC(=O)c1ccccc1F)c1ccccn1 — higher, 106%
- CC(C)(C)n1nc(Cc2cccc3ccccc23)c(C#N)c1N — the same, 101%
- COc1ccc(/C=N/Nc2nc(-c3ccc(C)cc3)c(C#N)c(=O)[nH]2)cc1 — higher, 104%
- CC(C)[C@H](NC(=O)N1CCn2c1nc1ccccc12)C(=O)NCCc1ccccc1 — lower, 100%
- CCOC(=O)C[C@H]1c2ccc(C(F)(F)F)cc2S(=O)(=O)N1c1ccccc1 — lower, 95%
- COCCc1nn2c(=O)cc(COC(=O)c3cc(OC)c(OC)c(OC)c3)nc2s1 — lower, 95%
- Cc1cc(=O)oc2cc(OC(C)C(=O)NCCc3ccc(S(N)(=O)=O)cc3)ccc12 (stereo not given) — lower, 100%
- Cc1cc(C)cc(NC(=O)NCc2ccccn2)c1 — the same, 101%

With `O=C(NCc1ccccc1Cl)NC(=O)c1csc([N+](=O)[O-])c1` the binding response (% of control) was 0% [inhibitor] (active).
For `O=c1cc(N2CCCCC2)c(-c2ccccc2)nn1Cc1cccc(F)c1`, the binding response (% of control) was 157% (active).
In the case of `CCC(C)OC(=O)C(C)Oc1ccc(-c2ccccc2)cc1` (stereo not given), the binding response (% of control) is reported as 2% [inhibitor] (active).
For `COc1ccc(NC(=O)Cn2nnc(C(=O)NCCc3ccc(OC)c(OC)c3)c2N)cc1`, the binding response (% of control) was 2% [inhibitor] (active).
For `Cc1c(S(=O)(=O)NCc2ccccc2)c(=O)n(C)c(=O)n1C`, the binding response (% of control) was 131% (active).
With `COC(=O)C1=NN(c2ccccc2)C2C(=O)N(c3ccccc3OC)C(=O)C12` (stereo not given) the binding response (% of control) was 139% (active).
With `O=C(O)/C=C\C(=O)Nc1ccc(OCc2ccccc2)cc1` the binding response (% of control) was 130% (active).
In the case of `COc1cc2c(cc1OC)CN(C(=O)c1ccc(S(=O)(=O)N3CCCCCC3)cc1)CC2`, the binding response (% of control) is reported as 132% (active).
